Activity calls are given as the source filed them.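 How the source made its calls: active means viability loss from added drug above about 55%, and viability with drug at most 40%, in both replicates (limit read from the data, passing the limit was not always enough); inconclusive means both conditions met in only one replicate; inactive means neither replicate meets both conditions.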
Assay: MRP1 drug-resistance reversers in H69AR cells – cell-based, doxorubicin co-treatment, pilot screen (AID 601)
Settings: H69AR cells + 2 uM doxorubicin, CellTiter-Glo, 72 h; at 10 µM; stronger effect = higher value

SMILES	differential viability (reversal)
COc1ccccc1NC1=NC2(CCCC2)N=C(N)N1	8.79% (inactive)
c1ccc(OCc2nc3ccccc3[nH]2)cc1	1.59% (inactive)
CS(=O)(=O)N(CC(=O)NC1CC1)c1cccc(F)c1	5.87% (inactive)
O=C(NCc1ccco1)C1Cc2ccccc2CN1S(=O)(=O)c1ccccc1F (stereo not given)	-9.23% (inactive)
Oc1cccc2ccc(Nc3ccccn3)nc12	0.495% (inactive)
Cc1ccccc1NS(=O)(=O)c1ccc(NC(=O)c2ccco2)cc1	-0.49% (inactive)
CC(=O)c1c(C)[nH]c(C(=O)NC2=NCCS2)c1C	23.3% (inactive)
Nc1nc(SCc2ccc(Cl)cc2Cl)n[nH]1	4.17% (inactive)
O=C(Nc1ccccc1C(=O)N1CCOCC1)c1ccncc1	7.54% (inactive)
O=C1c2cccnc2C(=O)N1c1cccc(-c2nc3ccccc3o2)c1	6.53% (inactive)
CCOc1ccc(N(C)S(=O)(=O)c2ccc3[nH]cc(C(=O)NCC4CCCO4)c(=O)c3c2)cc1 (stereo not given)	5.04% (inactive)
Cc1cc(=O)oc2c(CN3CCN(C)CC3)c(O)c(Cl)cc12	6.16% (inactive)
Cn1c(=O)c2ccccc2n(Cc2ccccc2F)c1=O	-5.55% (inactive)
COc1ccc(OC)c(-c2nc3c(C)n[nH]c(=O)c3[nH]2)c1	-21.3% (inactive)
COc1ccc(CN(C(=O)CSc2nnc(-c3ccccc3F)o2)c2ccc(F)cc2)cc1	2.2% (inactive)
COc1ccccc1C(=O)Nc1c2c(nn1-c1cccc(C)c1C)CS(=O)(=O)C2	22.9% (inactive)
Cc1cccc(NC(=O)CCn2ccnc2C)c1	3.98% (inactive)
O=c1oc(-c2ccco2)nc2ccccc12	4.72% (inactive)
COCC(=O)N(Cc1ccccc1)c1ccccn1	-1.27% (inactive)
Nc1cc(C(=O)O)ccc1Nc1ccccc1	11.5% (inactive)
O=C1c2ccccc2C(=O)N1CCC(=O)N1CCc2ccccc21	-5.43% (inactive)
Cc1cc(C)n(Cc2nc3ccccc3n2C)n1	8.18% (inactive)
CC(C)c1ccc(NC(=O)C2CC(=O)N(C(C)C)C2)cc1 (stereo not given)	3.6% (inactive)
CSc1nsc(SCC(=O)N2CCc3ccccc32)n1	4.61% (inactive)
CC(Sc1nnc(-c2cc3ccccc3o2)n1-c1ccccc1)C(=O)O (stereo not given)	1.61% (inactive)

Same assay, conditions: H69AR cells + 2 uM doxorubicin, CellTiter-Glo, 72 h; measured here: viability with 2 uM doxorubicin; at 10 µM; stronger effect = lower value

SMILES	viability [%]
CCOC(=O)C1CCCN(C(=O)c2cccs2)C1 (stereo not given)	82.9
O=C(CSc1nnc(-c2ccccc2)o1)N1CCN(c2ccccc2)CC1	94.8
CCOC(=O)N1CCN(C(=O)Nc2ccc3oc(C)nc3c2)CC1	94.1
O=C(CSc1nc2ccccc2o1)N1CCN(c2ccc(Cl)cc2)CC1	85.9
CCCC(=O)N1CCN(c2ccc(NC(=O)c3ccc(Br)o3)cc2)CC1	101
COC(=O)c1[nH]c(C)c(/C(O)=C2\C(=O)C(=O)N(CCCN3CCOCC3)C2c2ccccn2)c1C (stereo not given)	96.1
CCn1c(CSc2nc(C)cc(C)n2)nnc1SCC(=O)Nc1ccccc1	85.4
CN(C)c1oc(-c2ccccc2Cl)nc1C#N	78.1
Cc1ccccc1C(=O)N1CCC(C(=O)Nc2ccc(S(=O)(=O)N3CCCC3)cc2)CC1	82.7
Cc1ccc(-c2[nH]nc3c2C(c2ccoc2)C(C#N)=C(N)O3)cc1C (stereo not given)	86
CCOC(=O)CN(C)Cc1c[nH]c2ccccc12	98.7
Cc1cccc(-n2ncc3c(NCc4ccccn4)ncnc32)c1	87.8
CCCCOc1ccc(C(=O)Nc2ccc(N3CCN(C(=O)C(C)C)CC3)cc2)cc1	81.7
COc1ccc(N(CC(=O)Nc2ccc(F)c(Cl)c2)S(=O)(=O)c2c(C)noc2C)cc1	89.3
O=C(c1ccc(-c2ccccc2)cc1)N1CCC(C(=O)N2CCCC2)CC1	91.4
COc1ccccc1NC1=NC2(CCCC2)N=C(N)N1	90.9
c1ccc(OCc2nc3ccccc3[nH]2)cc1	90.6
CS(=O)(=O)N(CC(=O)NC1CC1)c1cccc(F)c1	84.1
O=C(NCc1ccco1)C1Cc2ccccc2CN1S(=O)(=O)c1ccccc1F (stereo not given)	34.6
Oc1cccc2ccc(Nc3ccccn3)nc12	1.5

SMILES	viability [%]
Cc1ccccc1NS(=O)(=O)c1ccc(NC(=O)c2ccco2)cc1	89.7
CC(=O)c1c(C)[nH]c(C(=O)NC2=NCCS2)c1C	76.5
Nc1nc(SCc2ccc(Cl)cc2Cl)n[nH]1	88.3
O=C(Nc1ccccc1C(=O)N1CCOCC1)c1ccncc1	93.6
O=C1c2cccnc2C(=O)N1c1cccc(-c2nc3ccccc3o2)c1	86.4
CCOc1ccc(N(C)S(=O)(=O)c2ccc3[nH]cc(C(=O)NCC4CCCO4)c(=O)c3c2)cc1 (stereo not given)	82.9
Cc1cc(=O)oc2c(CN3CCN(C)CC3)c(O)c(Cl)cc12	84.5
Cn1c(=O)c2ccccc2n(Cc2ccccc2F)c1=O	90.8
COc1ccc(OC)c(-c2nc3c(C)n[nH]c(=O)c3[nH]2)c1	90.7
COc1ccc(CN(C(=O)CSc2nnc(-c3ccccc3F)o2)c2ccc(F)cc2)cc1	98.8
COc1ccccc1C(=O)Nc1c2c(nn1-c1cccc(C)c1C)CS(=O)(=O)C2	72.3
Cc1cccc(NC(=O)CCn2ccnc2C)c1	88.4
O=c1oc(-c2ccco2)nc2ccccc12	86.2
COCC(=O)N(Cc1ccccc1)c1ccccn1	91.3
Nc1cc(C(=O)O)ccc1Nc1ccccc1	99.8
O=C1c2ccccc2C(=O)N1CCC(=O)N1CCc2ccccc21	92.7
Cc1cc(C)n(Cc2nc3ccccc3n2C)n1	90.9
CC(C)c1ccc(NC(=O)C2CC(=O)N(C(C)C)C2)cc1 (stereo not given)	87.3
CSc1nsc(SCC(=O)N2CCc3ccccc32)n1	92.2
CC(Sc1nnc(-c2cc3ccccc3o2)n1-c1ccccc1)C(=O)O (stereo not given)	93.5
